# Source: PubChem
# GLP1R ag – agonists of human GLP-1 receptor. P43220. HEK293 GLP-1R CRE-luciferase, luminescence, 4-6 h; cells express a hypersensitive GLP-1R form. Potency, µM (top dose mostly 45.6 µM), actives largely listed as activators. 380,000 tested, 0.007% active. AID 624172
# Target sequence (P43220 whole entry, looked up): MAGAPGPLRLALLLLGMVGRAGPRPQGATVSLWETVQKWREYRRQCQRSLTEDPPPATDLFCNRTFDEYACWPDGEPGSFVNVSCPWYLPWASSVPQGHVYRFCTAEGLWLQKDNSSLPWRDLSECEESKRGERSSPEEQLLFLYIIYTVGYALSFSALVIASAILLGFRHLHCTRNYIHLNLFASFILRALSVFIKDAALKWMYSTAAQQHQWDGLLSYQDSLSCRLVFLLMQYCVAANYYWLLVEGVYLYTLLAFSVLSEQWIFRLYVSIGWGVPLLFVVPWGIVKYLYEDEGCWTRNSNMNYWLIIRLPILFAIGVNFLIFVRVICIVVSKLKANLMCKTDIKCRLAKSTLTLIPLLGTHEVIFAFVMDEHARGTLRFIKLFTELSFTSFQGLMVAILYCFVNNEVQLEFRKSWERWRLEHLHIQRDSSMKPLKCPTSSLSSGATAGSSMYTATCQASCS
# GLP1R cytotox – cytotoxicity in counter-screen for GLP-1R inverse agonists; HEK293 cAMP-luciferase reporter cells, luminescence, 24 h; Potency, µM (series often up to 38.3 µM), actives largely listed as inhibitors; 410,000 tested, 0.13% active; AID 624418;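 also: loss of luciferase light is scored as toxicity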
#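 1536-well qHTS counterscreen of the MLSMR; 200 cells/uL, 12 h pre-incubation, 23 nL cpd, 24 h at 37 deg C 5% CO2, luciferase detection reagent, 12 min RT, luminescence. Inhibition = undesired.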
# GLP-1R inv ag – inverse agonists of human GLP-1 receptor; HEK293 GLP-1R CRE-luciferase, luminescence, 24 h; GLP-1R form is constitutively active; AID 624417; 410,000 tested, 1.6% active; Potency, µM (highest dose often 38.3 µM), usual class: inhibitors; also: nearly all actives have a fitted effect of over 55% in size
#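 HEK293 cells stably co-expressing constitutively active GLP-1R and a cAMP-responsive luciferase reporter were seeded in DMEM with 10% Nu serum, given compounds after 12 h, and incubated 24 h at 37 deg C. Luminescence was then read.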
# Numbers stand for hits; 0 = inactive; ? = inconclusive; - = no result given. Only some compounds are listed: those with a hit (about 1.7% of all), similar ones and a draw of the others. Calls follow the shape of the dose curve; as a rule, active = well fitted curve in the direction sought with a large enough effect; inconclusive = small, poorly fitted or top-dose-only effect, or another doubt; inactive = no such curve, though single readings can be large; an effect the other way counts as inactive or inconclusive.
SMILES,GLP1R ag,GLP1R cytotox,GLP-1R inv ag
Cn1nnnc1SCCCNCc1cc(Cl)ccc1OCc1ccc(F)cc1,-,0,?
CCCN(CC(=O)Nc1ccccc1C)C(=O)CCCOc1ccc(Br)cc1,0,0,8.9µM
Cc1cnc(=O)[nH]c1SCc1ccccc1F,0,0,0
Cc1cc(C(C)(C)C)c(O)c(C(C)(C)C)c1,0,0,0
CCCn1ncc(CN2CCC(C(=O)Nc3cccc(-c4cccc(F)c4)c3)CC2)c1C,0,?,?
CC(C(=O)NCCCc1ccccc1)n1cccc1C(=O)c1ccccc1 (stereo not drawn),0,0,11µM
CCCn1cnc2c(SCc3ccccc3)nc(N)nc21,?,0,0
O=C(Nc1ccccc1Cl)N1CCCN(c2nc(-c3ccccc3)ns2)CC1,0,0,?
CC1CC(C)CN(S(=O)(=O)N2CCCC(C(=O)NCc3ccccc3Cl)C2)C1 (stereo not drawn),0,0,?
CC1=Nc2cc(C(=O)NC3CCCC3)ccc2Sc2ccc(C)cc21,0,?,5µM
COc1cccc2c1C1COC3C4CC(C(=O)O)C(C(C2)N13)N4C (stereo not drawn),0,?,3.98µM
CCN(CC)C(=O)c1cc(C(C)(C)C)c(O)c(C(C)(C)C)c1,0,0,0
CC(CNC(=O)C1CCN(Cc2cc3ccccc3n2Cc2ccccc2)CC1)c1ccccc1 (stereo not drawn),-,0,10µM
Cc1cc(C)cc(C(=O)NCCCc2ccccc2)c1,0,0,11µM
COc1ccc(CCNCC(O)COc2c(C)cccc2C)cc1OC (stereo not drawn),0,0,?
Cc1ccc(-c2cnc3c(Nc4cccc(OC(F)(F)C(F)F)c4)nccn23)cc1,0,0,?
Cc1nn(-c2c(Cl)cc(Cl)cc2Cl)c(=O)c2ccccc12,0,0,8.9µM
CCc1nnc(NC(=O)C2CCC(CNc3c(N4CCC(C)CC4)c(=O)c3=O)CC2)s1 (stereo not drawn),0,0,0
CC(C)c1ccc(OCC(=O)NC2CCCC2)cc1,0,0,?
CCN(CC)S(=O)(=O)c1ccc(Cl)c(NC(=S)NC(=O)C2CCCC2)c1,0,?,?
CCCS(=O)(=O)c1nc(S(=O)(=O)c2ccc(C)cc2)c(N2CCCC(C)C2)s1 (stereo not drawn),0,0,12.6µM
Cc1cccc(NC(=O)CSc2nnc(-c3cc(C)n(-c4ccccc4)c3C)o2)c1C,0,0,?
COc1cccc(NC(=O)CN(C)C(=O)c2cc(-c3ccccc3)nc3ccccc23)c1,0,?,?
Cc1ccc(C(=O)N2c3ccccc3N(Cc3ccccc3)C(=O)C2(C)C)cc1,0,0,11µM
Cn1cc(C(=O)NCCc2ccc(Cl)cc2)c(=O)c2cc(S(=O)(=O)N3CCCCC3)ccc21,-,0,0
SMILES,GLP1R ag,GLP1R cytotox,GLP-1R inv ag
O=[N+]([O-])c1ccc(-n2nnnc2-c2ccccc2)c([N+](=O)[O-])c1,0,10µM,?
Cc1nc2sccn2c(=O)c1S(=O)(=O)NCC1CCN(Cc2ccc(Cl)cc2)CC1,0,0,10µM
Cc1ccc(S(=O)(=O)c2nc(S(C)(=O)=O)sc2N2CCC(O)CC2)cc1,0,0,0
COc1ccc(-c2csc(NC(=O)Cc3ccccc3F)n2)cc1OC,0,0,?
O=C(N/N=C/c1c(F)cccc1Cl)C(=O)N1CCCCCC1,0,0,0
Cc1ccc(S(=O)(=O)N(CCC(=O)NCc2ccccc2F)c2ccccc2)cc1,0,0,?
COc1ccc(-c2ccc(/C=N/NC(=O)Cc3nnc(N)s3)o2)cc1Cl,0,0,11µM
COc1ccc(-c2oc3ncn4nc(-c5ccccc5C)nc4c3c2-c2ccc(OC)cc2)cc1,-,0,0
Cc1ccc(C2=NN(C(=O)CCl)C(c3cccs3)C2)o1 (stereo not drawn),0,?,3.2µM
Cc1ccc(CNC(=O)c2nn(C)c3c2CSc2ccc(C)cc2-3)cc1,-,0,?
COc1ccc2c(c1)C1=C(CC2)C(c2ccc(C)cc2)NC(=S)N1 (stereo not drawn),0,?,?
Cc1ccc(C2c3[nH]c4ccccc4c3CCN2C(=O)CCC2CCCC2)cc1 (stereo not drawn),-,0,10µM
O=C(CN(CCc1ccccc1)C(=O)c1csnn1)NCc1ccc(F)cc1,0,0,0
Cn1c(Oc2cccnc2CN2CCCC2)nc2cc(-c3cccc(C(F)(F)F)c3)sc2c1=O,0,0,0
CCOc1ccc(C(O)(CCC(C)C)C(CN2CCOCC2)c2ccccc2)cc1 (stereo not drawn),0,?,3.2µM
Cc1cc2c3c(c1)C(C)(c1ccccc1)CC(C)(C)N3C(=O)C21C(C#N)=C(N)OC2=C1C(=O)CC(C)(C)C2 (stereo not drawn),0,0,?
O=C(Nc1nc2c(s1)CCCC2)c1ccc(S(=O)(=O)N2CCCc3ccccc32)cc1,0,0,3.98µM
CC(C)NC(=S)N1CCN(Cc2ccc3c(c2)OCO3)CC1,0,0,0
CCC(C)(C)NC(=O)CSc1nc(Cc2ccccc2)nc2ccccc12,0,0,4.5µM
O=C(Nc1cccc([N+](=O)[O-])c1)NC1CCCCCCC1,0,0,10µM
COc1ccc(-c2noc(CCC(=O)NCC3CCCO3)n2)cc1OC (stereo not drawn),0,0,0
Cc1cc(C)c(CN2CCN(CCCn3cnc(C(=O)Nc4ccc(C)c(C)c4)n3)CC2)c(C)c1,0,?,13µM
CC(=O)c1nnn(-c2ccc([N+](=O)[O-])cc2)c1C,0,0,0
COc1ccc(C(O)(CCC(C)C)C(CN2CCOCC2)c2ccc(Cl)cc2)cc1 (stereo not drawn),0,?,?
CCOC(=O)c1ccc(NC(=S)N(CCCN2CCCC2)Cc2cccs2)cc1,0,?,2.8µM
SMILES,GLP1R ag,GLP1R cytotox,GLP-1R inv ag
N=C(N)n1ncc2c1CCCC2=O,0,0,0
CC1CCCC(NC(=O)c2cccc(S(=O)(=O)NCc3ccccc3)c2)C1C (stereo not drawn),0,0,11.2µM
CCOc1ccc(OCCOCCN2CCc3ccccc3C2)cc1,0,0,0
CC(C)(C)OC(=O)N1CCC(c2c(C(=O)NCC3CCN(C4CCCC4)C3)cnn2-c2cccc(Cl)c2)CC1 (stereo not drawn),0,?,12.6µM
CC(C)(C)c1ccc(C(=O)Nc2nnc(SCC(=O)NCC3CCCO3)s2)cc1 (stereo not drawn),0,0,?
CCOc1ccc(-n2ccnc2SCC(=O)Nc2nc3ccc(C)cc3s2)cc1,-,0,0
CCc1c(C#N)c(SCCC(=O)Nc2ccc(C)cc2)nc2c1C(=O)CC(C)(C)C2,0,0,2.8µM
COc1ccc(N(C(=O)/C=C/c2ccc(OC)c(OC)c2)C2=CC3CCC(C2)N3C)cc1 (stereo not drawn),?,0,0
CN(CC(=O)N1CCOCC1)Cc1c(Cl)cccc1NC(=O)c1ccccc1,0,-,-
Cc1cc(C)n(CC(=O)NNC(=O)c2ccc(OC(F)(F)F)cc2)n1,0,0,0
CC(C)c1ccc(S(=O)(=O)N2CCC(N3CCN(Cc4ccccc4)C(=O)C3=O)CC2)cc1,-,0,0
COc1ccc(N2CCN(C(c3ccccc3F)c3sc4nc(-c5ccco5)nn4c3O)CC2)cc1 (stereo not drawn),-,0,0
CC(C)c1cc(C(F)(F)F)nc(NNc2nc(C(C)C)cc(C(F)(F)F)n2)n1,0,0,?
CCOc1ccc(CCNC(=O)c2nn(C)c3c2CSc2ccc(C)cc2-3)cc1OCC,-,0,10µM
